Compound activity: PubChem, several laboratories
MPTP inh: mitochondrial permeability transition pore inhibitors, primary screen, biochemical, isolated mouse mitochondria, absorbance; Ca2+ swelling absorbance, 30 min; 360,000 compounds, 1.4% hits; AID 602449, 2012; inhibition, % at 10 µM;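 active = inhibition of 50% or more, scaled per plate between neutral and stimulator controls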;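 note: 0% = DMSO wells given calcium and 100% = 1 mM EGTA wells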
HSP90 inh: HSP90 inhibitors, primary screen, cell lysate, luminescence; Heat shock protein HSP 90 (rabbit reticulocyte lysate; luciferase refolding); Rabbit reticulocyte lysate, luciferase refolding luminescence, 3 h; inhibition, % at 5.6 µM; 290,000 compounds, 0.91% hits;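 active = inhibition above the screen-wide mean plus 3 SD, computed separately per campaign, cut at about 16% in these data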;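 note: 0% = DMSO wells and 100% = 60 µM geldanamycin wells; inhibitors lower the luminescence because luciferase stays unfolded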
HSF-1 act: HSF-1 activators, primary screen, NIH3T3-HGL cells, MG132 stress, luminescence, single point | NIH3T3-HGL HSF-1 luciferase reporter, 8 h; 100% = twice DMSO control signal | 300,000 compounds, 1.7% hits | activation, % at 9 µM;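 active = mean replicate activation of at least 50% with a set share of replicates each reaching 50%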;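 note: 0% = median of the neutral control wells and 100% = twice that signal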
dFosB act-1: activators of delta FosB homodimer, primary screen, biochemical, fluorescence polarization, TAMRA-CDK5 oligo, single point. activation, % at 25 µM. AID 493131, 2011. purified delta FosB; percent of positive-control signal above neutral wells. Protein FosB (Mus musculus), P13346. 340,000 compounds, 0.99% hits;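 active = mean activation above about 17%, with every replicate also reaching it, limit read from the data, passing the limit was not always enough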
Target sequence (P13346 whole entry, looked up): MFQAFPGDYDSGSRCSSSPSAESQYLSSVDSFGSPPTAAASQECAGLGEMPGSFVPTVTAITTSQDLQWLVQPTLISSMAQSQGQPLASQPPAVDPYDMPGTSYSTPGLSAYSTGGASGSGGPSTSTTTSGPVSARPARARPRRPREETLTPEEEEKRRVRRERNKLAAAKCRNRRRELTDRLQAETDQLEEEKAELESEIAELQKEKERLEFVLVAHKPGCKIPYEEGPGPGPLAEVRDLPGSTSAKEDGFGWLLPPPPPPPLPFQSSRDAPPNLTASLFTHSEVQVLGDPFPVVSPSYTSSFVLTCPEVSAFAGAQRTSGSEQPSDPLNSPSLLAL
Platelet DG rel: inhibitors of platelet dense granule secretion, primary screen, cell-based, MLPCN, human platelets. inhibition, %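 (compounds screened at 7.5 µM in platelet-rich plasma)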. human platelet-rich plasma, SFLLRN dense granule ATP release, luminescence. AID 1663, 2009. 300,000 compounds, 0.22% hits;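 active = mean replicate score, as percent of positive control, at or above 50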
HSF1 inh: HSF1 inhibitors in luciferase reporter cells, primary screen, cell-based, NIH3T3, luminescence. AID 2098, 2009. activity change, negative = inhibition, % at 7.5 µM (by protocol). 300,000 compounds, 0.77% hits. NIH3T3-HGL HSE-luciferase, MG132-induced, luminescence 8 h; hits give low values;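 active = more than half of replicate wells show activity change below -50%, luminescence cut by over half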;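 note: luciferase reports HSF-1 transcriptional activity via heat shock element; 0% = median of DMSO wells and -100% = zero luminescence signal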
dFosB act-2: activators of mouse delta FosB DNA binding, confirmation, biochemical, fluorescence polarization, TAMRA-CDK5 oligo, cherry-picked samples. shares compounds with dFosB act-1. purified delta FosB; normalised: neutral wells 0, positive control 100. 2,400 tested, under 10 active. activation, % at 24.9 µM;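 active = highest replicate activation at or above 34% and every replicate reaching that threshold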;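 note: higher polarization means more probe DNA bound by delta FosB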
Active calls of the source: *; ? = inconclusive; · = no result given. Most compounds without a hit are left out; they make up all but 4.9% or so of the library.

SMILES	MPTP inh	HSP90 inh	HSF-1 act	dFosB act-1	Platelet DG rel	HSF1 inh	dFosB act-2
CN(C)S(=O)(=O)N1CCC(Oc2ccc(C(=O)NCC(C)(C)CO)cc2)CC1	-1	1	6	0	8	-2	·
Cc1cc(C)c(NC(=O)CS(=O)CC(=O)N2CCN(c3ccc(F)cc3)CC2)c(C)c1 (configuration not stated)	-1	-1	-4	-6	5	-4	·
CN(C)CCN(C(=O)c1ccc(C(=O)c2ccccc2)cc1)c1nc2cc3c(cc2s1)OCCO3	0	4	2	24*	4	-3	-8
CCS(=O)(=O)Nc1ccc(-c2nnc(SCC(=O)c3ccc(NC(C)=O)c(OC)c3)o2)cc1	-2	8	-4	34*	4	-7	8
O=S(=O)(c1ccc(Cl)cc1)N1CCc2ccccc21	2	4	17	18*	-7	-6	-11
COc1ccc(NC(=O)Cn2nnc(C(=O)NCCc3ccccc3)c2N)cc1	2	2	23	29*	11	5	-2
Cc1cc(C)c2c(n1)sc1c(-c3ccccc3)c(C#N)c(N)nc12	2	0	2	29*	-5	1	-2
Cc1cc(C)c2sc(N(CCN(C)C)C(=O)CCS(=O)(=O)c3ccccc3)nc2c1	2	5	-12	21*	0	0	3
COc1ccc(Cn2ccnc2)cc1[N+](=O)[O-]	0	0	1	5	-3	-1	·
Cn1c(COc2ccccc2O)[n+](C)c2ccccc21	0	3	-5	5	·	-4	·
COc1cccc(C(=O)Nc2nnc(SCC(=O)NC3CC3)s2)c1	1	6	5	53*	4	-3	-2
Cc1ccc(NC(=O)Nc2nnc(-c3ccccc3)o2)cc1	7	-3	21	-8	3	14	·
CC(NC(=O)c1cccs1)c1n[nH]c(=S)n1C (configuration not stated)	1	1	0	1	12	-5	·
CCOc1ccc(C(=O)NN2C(=S)NC(C)(C)C=C2C)cc1	2	-1	8	-1	12	0	·
CCN(CC)CCN(C(=O)CCS(=O)(=O)c1ccccc1)c1nc2c(C)cc(C)cc2s1	1	-2	12	56*	-7	15	-2
COc1ccc(/C=N/NC(=O)c2cc(-c3ccccc3)nc3ccccc23)c(OC)c1	1	0	33	23*	-3	28	1
Cc1ccc(S(=O)(=O)N(C)c2c(C)ccc(S(=O)(=O)N3CCN(C=O)CC3)c2C)cc1	1	-1	-4	-6	5	1	·
O=C(COC(=O)c1ccccc1O)Nc1cccc2ccccc12	0	·	·	39*	·	·	-2
O=C(COC(=O)COc1ccc(Br)cc1)NCc1ccccc1	-2	·	·	-3	·	·	·
O=C(OCc1nnc(-c2ccc(Cl)cc2)o1)c1ccc(O)cc1	0	2	9	0	1	3	·
CN(c1ccccc1)S(=O)(=O)c1cccc(NC(=O)c2ccc(=O)[nH]n2)c1	12	·	·	-12	·	·	·
COc1ccc(C(=O)Nc2nnc(S(=O)(=O)N(C)Cc3ccccc3)s2)cc1	4	-3	5	7	3	1	·
CCS(=O)(=O)CCSc1nc2ccccc2s1	1	4	1	6	-1	-2	·
C(=N\Nc1nc2ccccc2s1)/c1ccc2c(c1)OCO2	0	-4	41	10	2	14	·
CCOc1ccc(CCN2C(=S)N([C@@H](Cc3ccc(O)cc3)CN3CCCC3CN3C(=S)NC[C@@H]3Cc3ccc(O)cc3)C[C@@H]2CC(C)C)cc1 (some centres not stated)	0	·	·	88*	·	·	3
SMILES	MPTP inh	HSP90 inh	HSF-1 act	dFosB act-1	Platelet DG rel	HSF1 inh	dFosB act-2
CCOc1cc(/C=N/O)cc(Br)c1OCc1ccc(Cl)cc1	-1	-2	1	32*	-2	4	-1
O=C(CCNC(=O)c1ccc(Br)cc1)NNC(=O)c1ccccc1O	-1	·	-1	6	·	0	·
Cc1ccc(C2(C(F)(F)F)NC(=O)N3C(=C2C#N)Nc2ccccc23)cc1 (configuration not stated)	5	1	·	23*	-14	·	6
COc1ccc(S(=O)(=O)N2CCCOC2CNC(=O)C(=O)NCc2ccccc2C)cc1 (configuration not stated)	-2	·	·	·	·	·	·
Cc1ccc(NC(=O)CSCc2cc(=O)n3cc(C)sc3n2)cc1	3	1	16	0	5	10	·
Cc1nc2c(ccc3nc(NC(=O)c4ccc5c(c4)OCCO5)sc32)s1	1	-3	16	?	4	8	·
O=C(Nc1cccc(S(=O)(=O)N2CCCCC2)c1)C1CC(=O)N(c2ccc3c(c2)OCCO3)C1 (configuration not stated)	-1	0	12	-8	0	0	·
Cc1cccc(NC(=O)CSCC(=O)Nc2cc(Cl)ccc2N2CCN(C)CC2)c1	-1	-3	2	-4	20	-1	·
COc1ccc(-c2nnc(SCc3nc4ccccc4c(=O)[nH]3)o2)cc1	4	11	-26	19*	3	-13	-2
COc1ccc(OCC(O)Cn2cnc(-c3ccc(Br)cc3)c2)cc1 (configuration not stated)	2	2	13	-6	-3	0	·
CC(=O)Nc1ccc(NC(=O)Cc2sc(-c3cccnc3)nc2-c2ccc(C)cc2)cc1	-2	3	15	30*	3	7	1
O=C1CC(N2CCC(c3nc4ccccc4o3)CC2)C(=O)N1 (configuration not stated)	1	6	16	0	-4	-3	·
COc1ccc(C)c2sc(NC(=O)c3cccc(N4C(=O)CCC4=O)c3)nc12	1	2	-24	53*	-3	-7	7
CCN(CC)CCN(C(=O)CCS(=O)(=O)c1ccccc1)c1nc2cc(C)cc(C)c2s1	1	1	-2	43*	3	-1	6
Cc1c(C(=O)NCc2ccc3c(c2)OCO3)sc(=O)n1Cc1ccc(-c2ccccc2)cc1	0	·	·	·	·	·	·
Cc1ccc(CCNC(=O)c2ccc(NC3=NC4CS(=O)(=O)CC4S3)cc2)cc1 (configuration not stated)	-2	0	-2	10	14	1	·
COCCN(C(=O)c1ccc(N(C)S(=O)(=O)c2ccc(C)cc2)cc1)c1c(N)n(CC(C)C)c(=O)[nH]c1=O	1	·	·	-10	·	·	·
CCC(=O)Nc1ccc(Cl)c(NC(=S)NC(=O)COc2ccccc2)c1	2	-6	5	35*	-2	5	?
